Records with an inconclusive call do not appear. Calls of active or inactive are those of the source.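 The calls were made as follows, unless noted: active = growth inhibition above 25% in both replicates, a cutoff set 3 SD above the mean; inconclusive = above 25% in only one replicate; inactive = the rest.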
Assays:
[1] = Her2 expression decrease, cell viability multiplex – SKBR3 breast tumor cells, AlphaScreen, ATP viability, primary screen (AID 461;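 active = Her2 level under about 52% in both replicate screens, with viability over 70% of control, limit read from the data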;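 as to Her2 level: lower value means less Her2 protein in the cells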;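 as to viability: percent of carrier control wells set as 100% viability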); conditions: SKBR3 Her2 protein level, 18-24 h, measured here: SKBR3 viability, ATP luminescence, at 10 µM
[2] = target: Receptor tyrosine-protein kinase erbB-2 (Homo sapiens) (UniProt P04626); assay: as above; conditions: 18-24 h, at 10 µM, stronger effect = lower value
[3] = reduced viability of SK-BR-3 breast cancer cells – cell-based, 24 h, human, pilot screen (AID 572;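 active = viability at or below 10% of carrier control in both of two separate runs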;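 also: compound exposure lasted between 18 and 24 h rather than exactly 24 h; 100% = carrier-treated control wells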); conditions: SK-BR-3 viability, CellTiter-Glo luminescence, at 10 µM, stronger effect = lower value
[4] = HUVEC growth inhibition – cell-based, human, primary screen (AID 575;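 active = viability at or below 30% in both replicate assays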;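 also: 100% = median of untreated cell wells with 0.1% DMSO on each plate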); conditions: HUVEC proliferation, CellTiter-Glo luminescence, 72 h; at 10 µM; stronger effect = lower value
[5] = H69AR cell proliferation blockers – human, duplicate replicates, primary screen (AID 580;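 active = viability at or under a set limit in both replicates, limit being median viability minus 3 SD, cut at about 48% in these data, passing the limit was not always enough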;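 also: 100% = mean luminescence of untreated wells and 0% = no signal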); conditions: H69AR lung tumor cells viability, ATP luminescence, 72 h; at 10 µM; stronger effect = lower value
[6] = MRP1 drug-resistance reversers in H69AR cells – cell-based, doxorubicin co-treatment, pilot screen (AID 601;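 active = viability loss from added drug above about 55%, and viability with drug at most 40%, in both replicates, limit read from the data, passing the limit was not always enough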); conditions: CellTiter-Glo, 72 h, at 10 µM; for differential viability (reversal): stronger effect = higher value
[7] = yeast transport mutant growth inhibition pilot in 384-well plates, post-Golgi transport modulator project (AID 636; in the data active = inhibition above about 31%); conditions: absorbance 615 nm, about 18 h, stronger effect = higher value
[8] = growth suppression of yeast trafficking mutant, preliminary HTS, modulators of trafficking downstream of Golgi apparatus project, 1536-format plate, OD 615 nm (AID 637; in the data active = inhibition above about 30%); conditions: yeast transport mutant growth, absorbance 615 nm, 18 h; stronger effect = higher value
[9] = S. cerevisiae growth inhibition in permissive medium (OD615), pilot counter-assay for S. cerevisiae lifespan shortening project, permissive growth control (AID 705); conditions: OD615, 24 h, at 10 µM, stronger effect = higher value
[10] = S. cerevisiae growth inhibition in restrictive medium, OD615, pilot screen, restrictive growth control, yeast lifespan reduction project (AID 706;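 active = growth inhibition above a set limit, 3 SD over mean compound inhibition, in both replicates, cut at about 43% in these data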;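 also: modified DeaD lifespan yeast strain shifted to restrictive glucose medium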); conditions: OD615, 48 h, at 10 µM, stronger effect = higher value
[11] = doxorubicin toxicity protection in MRP-1 cells – H69AR cells, CellTiter-Glo, duplicate, MRP-1 activator project, pilot screen (AID 807;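 active = viability increase at or above a cutoff of the median across tested compounds plus 3 SD, cut at about 8.5% in these data, passing the limit was not always enough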;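 also: compound pretreatment 18-22 h then 72 h combined with doxorubicin; 0% = doxorubicin alone and 100% = vehicle without doxorubicin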); conditions: H69AR viability with doxorubicin, CellTiter-Glo luminescence; at 10 µM; stronger effect = higher value
[12] = viability of HCT116 without oncogenic beta-catenin – human colon tumor cells, pilot screen (AID 823;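 active = cell viability at or below a set limit in both duplicate runs, the limit being the all-compound median minus 4 SD, cut at about 23% in these data, passing the limit was not always enough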;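 also: 0% = wells killed by 20 µM Hyamine and 100% = untreated DMSO cell wells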); conditions: HCT116 beta-catenin knockout viability, CellTiter-Glo, 60 h; at 10 µM; stronger effect = lower value
[13] = viability of PTEN-null HCT116 cells – cell-based, HCT116 clonal line, CellTiter-Glo, pilot screen (AID 824;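 active = viability at or below 27.92% in each of two runs, the all-compound median minus 4 SD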;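 also: 0% = 20 µM Hyamine control and 100% = vehicle cell control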); conditions: HCT116 PTEN-deleted viability, 60 h, at 10 µM, stronger effect = lower value
[14] = RAM pathway blockade in budding yeast – dse1pr::URA3 reporter, 5-FOA selection, pilot screen (AID 869;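 active = inhibition over a set limit, the all-compound mean plus 3 SD, in both replicate runs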;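 also: 0% = DMSO wells with no growth and 100% = 10 µM 1-NA-PP1 with full growth; RAM network block rescues cells from 5-FOA so hits raise OD615 growth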); conditions: S. cerevisiae dse1pr::URA3 5-FOA growth, OD615, 2 d; at 10 µM; stronger effect = higher value; strain carries analog-sensitive mutant Cbk1 kinase
[15] = RAM signaling pathway blockade in yeast – S. cerevisiae, Pdr1DBD-CYC8 efflux-inhibited sensitized strain, primary screen (AID 1298;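 active = RAM network inhibition above 8.4% in each of two replicates, 3 SD over the compound average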;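 also: 0% = DMSO untreated cells without growth and 100% = 10 µM 1-NA-PP1 full growth; higher means more yeast growth rescued from 5-FOA killing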); conditions: S. cerevisiae cbk1-as DSE1-URA3 strain, 5-FOA growth OD615, 2 d; at 50 µM; stronger effect = higher value
[16] = H69AR cells + 2 uM doxorubicin, measured here: viability with 2 uM doxorubicin, stronger effect = lower value
[17] = H69AR cells, compound alone cytotoxicity

Receptor tyrosine-protein kinase erbB-2 (Homo sapiens), sequence (P04626 whole entry, looked up): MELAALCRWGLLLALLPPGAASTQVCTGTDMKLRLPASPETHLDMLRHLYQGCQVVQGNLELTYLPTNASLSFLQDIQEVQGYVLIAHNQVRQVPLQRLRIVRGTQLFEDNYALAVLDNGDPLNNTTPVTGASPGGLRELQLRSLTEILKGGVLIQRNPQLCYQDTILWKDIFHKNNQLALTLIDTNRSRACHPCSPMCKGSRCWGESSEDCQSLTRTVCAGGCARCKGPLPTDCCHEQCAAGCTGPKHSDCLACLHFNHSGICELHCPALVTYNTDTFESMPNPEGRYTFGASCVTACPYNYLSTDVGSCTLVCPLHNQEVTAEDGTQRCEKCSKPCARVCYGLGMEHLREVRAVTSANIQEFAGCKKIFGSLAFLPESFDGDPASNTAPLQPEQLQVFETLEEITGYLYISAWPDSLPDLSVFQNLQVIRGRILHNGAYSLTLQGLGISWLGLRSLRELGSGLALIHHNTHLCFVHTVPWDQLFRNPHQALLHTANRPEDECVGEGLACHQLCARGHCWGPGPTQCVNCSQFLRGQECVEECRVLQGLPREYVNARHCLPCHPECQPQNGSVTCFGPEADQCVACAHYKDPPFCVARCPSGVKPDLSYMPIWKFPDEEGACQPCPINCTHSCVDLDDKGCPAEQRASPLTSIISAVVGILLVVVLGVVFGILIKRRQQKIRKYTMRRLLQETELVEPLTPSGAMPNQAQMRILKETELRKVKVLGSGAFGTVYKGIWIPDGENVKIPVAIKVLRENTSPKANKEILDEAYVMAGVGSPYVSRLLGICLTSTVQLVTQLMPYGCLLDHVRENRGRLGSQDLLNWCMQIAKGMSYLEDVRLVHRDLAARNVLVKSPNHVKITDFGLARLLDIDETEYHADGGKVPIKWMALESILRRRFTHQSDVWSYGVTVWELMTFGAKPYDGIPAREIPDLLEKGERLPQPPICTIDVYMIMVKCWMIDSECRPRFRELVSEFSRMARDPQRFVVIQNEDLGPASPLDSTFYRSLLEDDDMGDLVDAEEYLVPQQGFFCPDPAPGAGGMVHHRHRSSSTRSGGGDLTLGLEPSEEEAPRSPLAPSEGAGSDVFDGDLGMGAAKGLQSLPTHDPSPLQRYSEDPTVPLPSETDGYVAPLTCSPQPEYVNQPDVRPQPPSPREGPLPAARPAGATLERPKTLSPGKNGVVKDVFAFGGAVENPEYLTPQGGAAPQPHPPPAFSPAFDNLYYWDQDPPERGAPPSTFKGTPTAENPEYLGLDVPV

O=C(c1ccc(Br)cc1)N1CCN(S(=O)(=O)c2ccccc2)CC1
92.6%: viability [6, 17]
113%: viability [1]
inactive: Her2 level [2] 120% | viability [3] 113% | viability [4] 103% | viability [5] 92.6% | differential viability (reversal) ([6]; H69AR cells + 2 uM doxorubicin) -2.33% | inhibition [7] 3.33% | inhibition [8] 2.33% | growth inhibition [9] 4.02% | growth inhibition [10] 11.1% | viability increase [11] -1.15% | viability [12] 84.7% | viability [13] 90.4% | inhibition [14] 1.71% | RAM network inhibition [15] 1.8%
94.9%: viability [6, 16]

N#Cc1cc2c(nc1SCC(=O)N1CCCCC1)CCCC2
86.4%: viability [6, 16]
85%: viability [1]
inactive: Her2 level [2] 130% | viability [3] 85% | viability [4] 88.3% | viability [5] 87.6% | differential viability (reversal) ([6]; H69AR cells + 2 uM doxorubicin) 1.21% | inhibition [7] 3.51% | inhibition [8] -6.67% | growth inhibition [9] -16.8% | growth inhibition [10] -1.56% | viability increase [11] -1.73% | viability [12] 93% | viability [13] 91.3% | inhibition [14] 3.67% | RAM network inhibition [15] 2.13%
87.6%: viability [6, 17]

Nc1nc2n(n1)C(c1c(F)cccc1Cl)CC(c1ccc(F)cc1)N2 (stereo not given)
102%: viability [1]
89.6%: viability [6, 16]
86.2%: viability [6, 17]
inactive: Her2 level [2] 91.5% | viability [3] 102% | viability [4] 103% | viability [5] 86.2% | differential viability (reversal) ([6]; H69AR cells + 2 uM doxorubicin) -3.43% | inhibition [7] -5.2% | inhibition [8] 0.33% | growth inhibition [9] -4.67% | growth inhibition [10] 0.29% | viability increase [11] -2.4% | viability [12] 89.7% | viability [13] 86.9% | inhibition [14] 0.17% | RAM network inhibition [15] 3.18%

CN(C)CCN1C(=O)C(O)=C(C(=O)c2cc3ccccc3o2)C1c1ccc(N(C)C)cc1 (stereo not given)
inactive: Her2 level [2] 105% | viability [3] 98.5% | viability [4] 94.1% | viability [5] 90.2% | differential viability (reversal) ([6]; H69AR cells + 2 uM doxorubicin) 1.66% | inhibition [7] -3.47% | inhibition [8] 1.17% | growth inhibition [9] -14.2% | growth inhibition [10] -14.1% | viability increase [11] -0.2% | viability [12] 105% | viability [13] 103% | inhibition [14] 0.685% | RAM network inhibition [15] 2.42%
98.5%: viability [1]
90.2%: viability [6, 17]
88.5%: viability [6, 16]

CCOC(=O)N1CCN(C(=O)c2ccc(CS(=O)(=O)c3ccc(OC)cc3)o2)CC1
88%: viability [1]
inactive: Her2 level [2] 88% | viability [3] 88% | viability [4] 104% | viability [5] 89.2% | differential viability (reversal) ([6]; H69AR cells + 2 uM doxorubicin) -9.97% | inhibition [7] -4.67% | inhibition [8] 0% | growth inhibition [9] -12.3% | growth inhibition [10] -27.2% | viability increase [11] -1.05% | viability [12] 104% | viability [13] 97.4% | inhibition [14] -0.045% | RAM network inhibition [15] 4.85%
99.2%: viability [6, 16]
89.2%: viability [6, 17]

O=C1c2ccccc2C(Nc2cccnc2)N1Cc1ccccc1Cl (stereo not given)
inactive: Her2 level [2] 91% | viability [3] 93% | viability [4] 94.9% | viability [5] 86.3% | differential viability (reversal) ([6]; H69AR cells + 2 uM doxorubicin) -16% | inhibition [7] -3.2% | inhibition [8] -3.5% | growth inhibition [9] -5.58% | growth inhibition [10] 10.4% | viability increase [11] -3.57% | viability [12] 102% | viability [13] 99.2% | inhibition [14] 0.17% | RAM network inhibition [15] 0.57%
93%: viability [1]
102%: viability [6, 16]
86.3%: viability [6, 17]

CC1(C)CC(=O)c2cnc(NC(=O)CCc3ccccc3)nc2C1
inactive: Her2 level [2] 82% | viability [3] 93% | viability [4] 112% | viability [5] 90.2% | differential viability (reversal) ([6]; H69AR cells + 2 uM doxorubicin) 0.98% | inhibition [7] -0.65% | inhibition [8] -4.5% | growth inhibition [9] -7.5% | growth inhibition [10] -11.6% | viability increase [11] 1.81% | viability [12] 97.6% | viability [13] 101% | inhibition [14] 1.27% | RAM network inhibition [15] 6.48%
90.2%: viability [6, 17]
89.2%: viability [6, 16]
93%: viability [1]

O=C(C1CCCN(S(=O)(=O)c2cccnc2)C1)N1CCn2c1nc1ccccc12 (stereo not given)
86.1%: viability [6, 16]
inactive: Her2 level [2] 103% | viability [3] 90.5% | viability [4] 105% | viability [5] 95.8% | differential viability (reversal) ([6]; H69AR cells + 2 uM doxorubicin) 9.65% | inhibition [7] 0.51% | inhibition [8] -0.33% | growth inhibition [9] 5.56% | growth inhibition [10] 4.04% | viability increase [11] 0.72% | viability [12] 101% | viability [13] 99.3% | inhibition [14] 0.46% | RAM network inhibition [15] 1.55%
90.5%: viability [1]
95.8%: viability [6, 17]

O=C(Oc1ccc2ccc(OC(=O)N3CCOCC3)cc2c1)N1CCOCC1
84%: viability [6, 17]
inactive: Her2 level [2] 96% | viability [3] 96.5% | viability [4] 108% | viability [5] 84% | differential viability (reversal) ([6]; H69AR cells + 2 uM doxorubicin) -5.42% | inhibition [7] -0.13% | inhibition [8] -2.5% | growth inhibition [9] -14.7% | growth inhibition [10] -15.1% | viability increase [11] 1.51% | viability [12] 92.2% | viability [13] 87.7% | inhibition [14] 1.12% | RAM network inhibition [15] 4.57%
96.5%: viability [1]
89.5%: viability [6, 16]

CCC(C)NC(=O)CS(=O)(=O)Cc1nc(-c2cccc(OC)c2)oc1C (stereo not given)
inactive: Her2 level [2] 98% | viability [3] 80.5% | viability [4] 97.6% | viability [5] 91.4% | differential viability (reversal) ([6]; H69AR cells + 2 uM doxorubicin) -8.61% | inhibition [7] -2% | inhibition [8] -0.66% | growth inhibition [9] 3.02% | growth inhibition [10] 9.5% | viability increase [11] 0.02% | viability [12] 91.9% | viability [13] 93.5% | inhibition [14] 0.02% | RAM network inhibition [15] 3.92%
91.4%: viability [6, 17]
80.5%: viability [1]
100%: viability [6, 16]

— PubChem BioAssay
